Measurements from PubChem BioAssay (NCI).
“And” between values parts separate entries of the source, which are not always exact repeats. Equal entries are not always repeated. Compounds without any hit were thinned out: in the full panel of roughly 83,000, 20% have a hit.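 Plates (96-well) were seeded with cells, treated with compound at one concentration, and incubated for 48 hours before percent growth was determined.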 The source made the active and inactive calls. How the source made its calls: active means growth percent below 10; inactive means the rest.

Each compound was assayed on HL-60(TB) leukemia (assay: NCI-60 one-dose screen, 48 h (100 = growth as untreated, 0 = no growth, -100 = all killed)). Settings: 10 µM unless noted.

| Structure (SMILES) | growth |
| --- | --- |
| Cc1ccc(-c2cc(-c3ccc(Cl)cc3)nc(NC(=O)c3cccnc3)n2)cc1 | 110% (inactive) |
| COc1cnc2c(c1)C(=O)c1c-2n(CCCNC(C)C)c(=O)c2cc(Cl)ccc12 | -69.1% (active) |
| O=C(Cc1ccccc1[N+](=O)[O-])c1ccc2c(c1)OCO2 | 99.7% (inactive) |
| CCOc1ccc(/C=N\N2CCCCCC2)cc1OCC | 92.7% (inactive) |
| COc1cc(/C=C/C(=O)c2ccc(Nc3ncnc4cc(OC)c(OC)cc34)cc2)cc(OC)c1 | 94.2% (inactive) |
| Cn1c(=O)c2c(nc3n2CCN(CCc2ccc(OCCN4CCOCC4)cc2)C3)n(C)c1=O | 101% (inactive) |
| O=C(Nc1nc2ccc(S(=O)(=O)Nc3ccc(C4(C(F)(F)F)CC4)cc3)cc2[nH]1)c1cnccn1 | -12.2% (active) |
| COc1ccc(/C(=C/c2cc(OC)c(OC)cc2[N+](=O)[O-])C(=O)O)cc1 | 98.5% (inactive) |
| O=C(OCc1ccccc1)c1ccccc1 | 132% (inactive) and 98.4% (inactive) |
| COc1c(NC=O)c2c(c([N+](=O)[O-])c1OC)C(=O)OC2 | 98% (inactive) and 90.7% (inactive) |
| COc1ccc(C(=O)COC(=O)[C@H](C[Se][Se]C[C@H](NC(=O)c2ccc(Br)cc2F)C(=O)OCC(=O)c2ccc(OC)cc2)NC(=O)c2ccc(Br)cc2F)cc1 | 2.8% (active) |
| O=c1cc(-c2ccccc2)oc2cc(OCc3cn(Cc4ccc(F)cc4)nn3)cc(OCc3cn(Cc4ccc(F)cc4)nn3)c12 | 98% (inactive) |
| O=S(=O)(NCCNc1cc(-c2c(-c3cccc(O)c3)nc3sccn23)ccn1)c1ccc(C(F)(F)F)cc1 | 15.7% (inactive) |
| O=C(N/N=C/c1ccccc1)C(Oc1ccccc1)c1ccccc1 (stereo not given) | 109% (inactive) |
| CC(=O)c1cc(O)c2ccccc2c1O | 63.9% (inactive) |
| Nc1cccc(NC(=O)C(=O)Nc2cccc(N)c2)c1 | 97.5% (inactive) |
| CCOC(=O)Nc1nc2ccccc2[nH]1 | 101% (inactive) and -38.2% (active) |
| O=C(Cn1c(=O)sc2nc3ccccc3nc21)Nc1ncc(Cc2cccc(Cl)c2Cl)s1 | 98.3% (inactive) |
| C#Cc1cccc(NC(=O)Nc2ccc(NC(=O)CCl)cc2)c1 | 0.172% [8.25 µM] (active) |
| Cn1cnc([N+](=O)[O-])c1S(=O)(=O)Oc1cccc2ccccc12 | 4.37% (active) |

| Structure (SMILES) | growth |
| --- | --- |
| CC(=O)O[C@@H]1CCN2C(=O)N(C)c3ccccc3[C@@H]2C1 | 101% (inactive) |
| COC(=O)/C(CCC=C(C)C)=C1\[C@@H](OC(C)=O)C[C@@]2(C)[C@H]1C[C@@H](O)[C@H]1[C@@]3(C)CC[C@H](NCCN)[C@@H](C)[C@@H]3CC[C@@]12C | -47.4% (active) |
| COC(=O)CCCNC(=O)C(=O)c1c(O)c(O)c(C(C)C)c2cc(C)c(-c3c(C)cc4c(C(C)C)c(O)c(O)c(C(=O)C(=O)NCCCC(=O)OC)c4c3O)c(O)c12 | 11.3% (inactive) |
| O=C(/C=C/c1ccc(Cl)cc1)c1cccc(Nc2nc(Nc3ccccc3)nc(Nc3ccccc3)n2)c1 | 95.9% (inactive) |
| Cc1ccc(N2C(=O)c3cccc4c(N)c(S(=O)(=O)O)cc(c34)C2=O)cc1 | 88.8% (inactive) |
| C=C(C)[C@@H]1CC[C@]2(C(=O)O)CC[C@]3(C)[C@H](CC[C@@H]4[C@@]5(C)C[C@@H](Cc6cn(CCO[C@@H]7O[C@H](COC(C)=O)[C@H](OC(C)=O)[C@H](OC(C)=O)[C@H]7OC(C)=O)nn6)[C@H](O)C(C)(C)[C@@H]5CC[C@]43C)[C@@H]12 | 37.9% (inactive) |
| CN(C)C(C(N)=O)c1ccc(Cl)cc1 (stereo not given) | 89.6% (inactive) |
| CN1CCN(Cc2ccc(NC(=O)c3cncc(C#Cc4cnccc4C(F)(F)F)c3)cc2C(F)(F)F)CC1 | 38.4% (inactive) |
| CCc1ccc(-c2ccc(NC3CCCCCC3)nn2)cc1S(N)(=O)=O | 121% (inactive) |
| N#Cc1nc(-c2ccccc2)oc1S(=O)(=O)N1CCOCC1 | 5.5% (active) |
| COc1cc2c(cc1OCCCCC(=O)Nc1ccc(-c3nc4ccccc4s3)cc1)N=C[C@@H]1CCCN1C2=O | -47.2% (active) |
| FC(F)(F)c1cccc(Nc2ccccc2)c1 | 92.7% (inactive) |
| Cn1c(=O)c2nc(/C=C/c3ccccc3)c(=O)[nH]c2n(C)c1=S | 98.2% (inactive) |
| O=c1cc(-c2ccccc2)oc2cc(OCc3cn(Cc4ccc(F)cc4)nn3)cc(O)c12 | 104% [100 µM] (inactive) |
| CO/N=C/C=C\C(=O)N/C=C/C[C@H]1/C=C/[C@H](O)/C=C\C=C\c2cccc(O)c2C(=O)O1 | 23.3% (inactive) and -28.4% (active) |
| C#Cc1cccc(Nc2ncnc3ccc(-c4cnc(N)nc4)cc23)c1 | 34.2% (inactive) |
| Cc1cccc(C)c1NC(=O)CSC(=S)N1CCCCC1 | 73.2% (inactive) |
| C/C(=N\NC(=O)c1ccccc1O)c1cccc(/C(C)=N/NC(=O)c2ccccc2O)n1 | 6.42% (active) |
| CCOC(=O)C(=Cc1ccc(Br)cc1)C(=O)OCC | -41.8% (active) |
| Cn1cc(-c2csc(-c3c[nH]c4ccc(Br)cc34)n2)c2ccnc(Cl)c21 | 66.8% (inactive) |
